# Screening data (PubChem BioAssay)
# An excerpt weighted towards active compounds, which were near 17% of everything screened.
# HepG2 tox: qHTS for Inhibitors of TGF-b: Cytotox Counterscreen; HepG2 CAGA-GFP viability, ATP luminescence, 18 h; Potency, µM (titrated, usually from 46.1 µM), without a hit: at the top dose activity change, negative = cytotoxicity, most hits filed as cytotoxic; hit rate 0.76% among 410,000; AID 588856, 2011
#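 HepG2 CAGA-GFP cells (1000/well, DMEM with 1% FBS) received compound, then TGF-beta at 500 pg/mL final, and were incubated 18 hours at 37 degrees C. Viability was read by CellTiter-Glo luminescence. Media-only wells were set as complete cell-killing and DMSO as no toxicity.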
# TDP1 cell CPT: qHTS for Inhibitors of human tyrosyl-DNA phosphodiesterase 1 (TDP1): qHTS in cells in presence of CPT; chicken DT40 Tdp1-/-;hTDP1 cells + 20 nM CPT, ATP luminescence, 48 h; Potency, µM (doses to about 46.2 µM), without a hit: at the highest dose activity change, negative = growth inhibition, most hits filed as inhibitors; hit rate 12% among 420,000; AID 686979, 2013; also: % is scaled to controls: 0 for no effect and ±100 for the full control effect; nearly all actives have a fitted effect of over 55% in size
#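 Chicken DT40 Tdp1-/- cells stably complemented with human TDP1 were seeded at 400 cells/well in medium containing 20 nM camptothecin, exposed to pin-transferred compounds, and grown at 37 °C for at least 48 hr. Viability was read as ATP luminescence.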
# HT1080 IDH1KD tx: qHTS for induction of synthetic lethality in tumor cells producing 2HG: qHTS for the HT-1080-IDH1KD cell line | hit rate 2% among 360,000 | AID 686971, 2013 | HT-1080 IDH1 knockdown viability, ATP luminescence, 48 h | Potency, µM (titrated, usually from 46.1 µM), inactives show top-dose activity, negative = toxicity, actives largely listed as cytotoxic;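 also: 0% = DMSO wells and -100% = cell-free medium wells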
#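 In this qHTS, HT-1080 cells depleted of IDH1 are exposed for 48 h at 37 °C to compound titrations. Toxicity is scored from CellTiter-Glo luminescence, with DMSO as full viability and medium alone as none.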
# TDP1 cell noCPT: qHTS for Inhibitors of human tyrosyl-DNA phosphodiesterase 1 (TDP1): qHTS in cells in absence of CPT | hit rate 15% among 420,000 | AID 686978, 2013 | DT40 Tdp1-/- hTDP1 cells, no CPT, ATP luminescence, 48 h | Potency, µM (doses to about 46.2 µM), for inactives: at the top dose activity change, negative = growth inhibition, usual class: inhibitors; also: % is scaled to controls: 0 for no effect and ±100 for the full control effect; nearly all actives have a fitted effect of over 55% in size
#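 Compound effects on proliferation are scored in DT40 Tdp1-/-;hTDP1 cells in the absence of CPT. ATP levels (CellTiter-Glo luminescence) are recorded after a ≥48 hr, 37 °C incubation.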
# HT1080NT lethal: qHTS for induction of synthetic lethality in tumor cells producing 2HG: qHTS for the HT-1080-NT fibrosarcoma cell line | HT-1080-NT fibrosarcoma viability, CellTiter-Glo ATP luminescence, 48 h | AID 686970, 2013 | Potency, µM (series often up to 46.1 µM), for the others: top-dose activity, negative = less viability, hits mostly cytotoxic | hit rate 1.6% among 360,000;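 also: NT is the 2HG producing partner of a matched IDH1 knockdown line; 0% = DMSO-treated cells and -100% = media-only wells without cells; nearly all actives have a fitted effect of over 55% in size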
#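 Luminescent CellTiter-Glo readout after 48 hours of compound exposure at 37 degrees C defined viability of HT-1080-NT cells. Activity was normalized to DMSO wells and cell-free media wells; concentration-response curves were fitted and assigned curve classes.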
# TGFb inhibitor: qHTS for Inhibitors of TGF-b; Potency, µM (highest dose often 46.1 µM), for inactives: top-dose activity, negative = inhibition, most hits filed as inhibitors; HepG2 CAGA-GFP TGF-b/SMAD3 reporter, GFP fluorescence, 18 h; TGF-beta stimulated, 500 pg/mL final; hit rate 1.2% among 410,000; AID 588855, 2011; also: % is scaled to controls: 0 for no effect and ±100 for the full control effect; nearly all actives have a fitted effect of over 65% in size
#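 HEPG2 CAGA-GFP cells (1000/well, DMEM with 1% FBS) were pre-incubated 2 h at 37 degrees C, given compound by pin tool, then stimulated with TGF-beta at 500 pg/mL final for 18 h before per-cell GFP fluorescence imaging.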
# An asterisk follows results filed as active; ? = inconclusive; / = no result shown; [ ] = dose if it differs, or a comment. Calls follow the shape of the dose curve; as a rule, active = well fitted curve in the direction sought with a large enough effect; inconclusive = small, poorly fitted or top-dose-only effect, or another doubt; inactive = no such curve, though single readings can be large; an effect the other way counts as inactive or inconclusive. Potency is read from the fitted curve at half-maximal effect.
SMILES,HepG2 tox,TDP1 cell CPT,HT1080 IDH1KD tx,TDP1 cell noCPT,HT1080NT lethal,TGFb inhibitor
CC(=O)Nc1ccc(-c2nc3cc(Cl)ccc3o2)cc1,-38%,-19%,18%,-19%,8%,11µM*
Cc1ccc(NC(=O)C2CCCN(c3ncnc4c3nc3n4CCCCC3)C2)cc1Cl (stereo unspecified),2%,?,?,21µM*,-27%,?
CC(C)CN1CCC(=O)N([C@H](COc2ccccc2)c2ccccc2)CC1,-14%,?,0%,22µM*,-1%,?
COc1ccc2nc(C)cc(N3CCN(c4ccccc4)CC3)c2c1,-26%,21µM*,-27%,18µM*,?,?
Cc1ccc2nc(Br)c3c(c2c1)OC(CBr)C3 (stereo unspecified),-8%,-22%,0%,?,-1%,-23%
CCCCC(=O)N1CCCC(c2nc(-c3cccc(OC)c3)no2)C1 (stereo unspecified),-4%,?,7%,15µM*,0%,0%
CC(C)(C)NC(=O)C12CCC(C)(c3nc4ccccc4nc31)C2(C)C (stereo unspecified),-18%,11µM*,-12%,22µM*,9%,-16%
O=S(=O)(N/N=C/c1cccnc1)c1ccc(Cl)c(Cl)c1,-13%,?,9%,-25%,0%,29%
CN(Cc1ccccc1)S(=O)(=O)c1ccc(Cl)c(C(=O)O)c1,-8%,-9%,13%,-21%,0%,-8%
CCOC(=O)[C@]12CCC=C1N(Cc1ccccc1)C(=O)[C@H](CC(=O)NCc1cccc(C(F)(F)F)c1)C2,/,?,?,23µM*,?,/
CCCCn1nnnc1SCC(=O)NNC(=O)c1ccco1,3%,20%,-5%,-1%,-1%,18%
Cc1cc(-c2ccc(Cl)cc2)c(C#N)c(N)n1,-2%,5%,-4%,-7%,-15%,-4%
CCCOc1ccc(/C=N/Nc2cccc([N+](=O)[O-])c2)c(O)c1,-27%,?,13µM*,?,15µM*,?
Cc1[nH]n(-c2ccccc2)c(=O)c1/C=N/N1CCOCC1,-14%,-14%,-17%,-1%,-7%,2%
CCc1c2c(nc3ccc(OC)cc13)-c1nc3ccccc3c(=O)n1C2,-26%,/,/,/,/,-9%
CC(C)(C)c1ccc(-c2cc(-c3ccccc3O)[nH]n2)cc1,-59%,?,15µM*,?,?,18µM*
O=C(NC1CCCCC1)C(c1cccc2ccccc12)n1c(=O)c(-c2ccco2)nc2ccccc21 (stereo unspecified),/,16µM*,-23%,23µM*,-28%,/
CCCCOc1cccc(C(=O)N(Cc2sccc2C)C2CCS(=O)(=O)C2)c1 (stereo unspecified),-16%,?,/,15µM*,/,/
COc1ccc(S(=O)(=O)Nc2ccc3c(c2)C(=O)N([C@H](C)CO)C[C@H](C)[C@@H](CN(C)C(=O)Nc2ccc(C(F)(F)F)cc2)O3)cc1,5%,-24%,-5%,-8%,-21%,?
CCCc1ccc(NC(=O)C2CCN(c3cnccn3)CC2)cc1,-11%,16µM*,?,23µM*,-15%,-1%
Cc1ccc(N2CCN(C(=O)C(=O)c3cccc(Br)c3)CC2)cc1,/,?,-2%,?,-4%,/
O=C(CS(=O)c1ccc(C(F)(F)F)cc1[N+](=O)[O-])Oc1ccc(Cl)cc1 (stereo unspecified),-95%,9.2µM*,?,12µM*,?,?
COc1ccccc1C1C2=C(N=C3SCC(=O)N31)c1ccccc1CC2 (stereo unspecified),-1%,?,2%[9.24 µM],?,7%,-15%
Cc1sc(NC(=O)c2ccco2)c(C(Nc2ccccn2)c2ccccc2)c1C (stereo unspecified),-21%,-15%,-10%,?,-10%,0%
O=C(O)CCC/C=C\C[C@@H]1[C@@H](/C=C/[C@@H](O)COc2cccc(C(F)(F)F)c2)[C@H](O)C[C@@H]1O,/,2%,/,0%,/,/
SMILES,HepG2 tox,TDP1 cell CPT,HT1080 IDH1KD tx,TDP1 cell noCPT,HT1080NT lethal,TGFb inhibitor
CCc1ccccc1N1C(=O)CN(Cc2cc(OC)c(OC)c(OC)c2)C1=S,-16%,?,0%,21µM*,-9%,-9%
CCOCCCNc1ncnc2onc(C)c12,-36%,-18%,/,?,/,7%
Cc1c[nH]c2cccc(OCC(CNC(C)(C)C)OC(=O)c3ccccc3)c12 (stereo unspecified),-51%,-16%,-16%,-27%,-14%,-14%
CCCCOc1ccc(C)cc1CN(CCO)CCO,-8%,-9%,-1%[9.24 µM],2%,-12%,-1%
CCCCN1CC(=O)N2[C@H](c3ccc(Cl)cc3)[C@@H]3C(=O)N(CC)C(=O)[C@@H]3[C@]2(Cc2ccccc2)C1=O,2%,?,-5%,5%,1%,0%
N#CC1=C(N)NC(SCc2ccc(Cl)cc2)=C(C#N)C12CCCCC2,-16%,?,21µM*,?,?,?
Cc1ccc(C(=O)c2cc([N+](=O)[O-])ccc2N2CCOCC2)cc1,0%,2.1µM*,7.3µM*,2.1µM*,5.2µM*,-2%
